Rows were chosen to be rich in hits. Some 32% of all compounds tested hit in one or more screens of this group.
CYP2C9 inhib = inhibitors of human CYP2C9; actives 20% (n = 96,000); AID 777; CYP2C9 Supersomes, luciferin-H conversion, luminescence; P11712; inhibition, % at 5 µM;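 active = blocking of liver enzyme CYP2C9 beyond about 50% at 5 µM, limit read from the data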
CYP2C19 activ = cytochrome P450 2C19 (human) activation. 96,000 tested, under 10 active. recombinant CYP2C19, luciferin-H EGE luminescence; hits give high values; 0 = fully inhibited enzyme, 1 = untreated enzyme. P33261. activation factor at 5 µM;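 active = activation factor of at least 2 at 5 µM in the primary screen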;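 also: 0 = wells with 2.5 mM tranylcypromine and 1 = vehicle-only wells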
Target sequence (P33261 whole entry, looked up): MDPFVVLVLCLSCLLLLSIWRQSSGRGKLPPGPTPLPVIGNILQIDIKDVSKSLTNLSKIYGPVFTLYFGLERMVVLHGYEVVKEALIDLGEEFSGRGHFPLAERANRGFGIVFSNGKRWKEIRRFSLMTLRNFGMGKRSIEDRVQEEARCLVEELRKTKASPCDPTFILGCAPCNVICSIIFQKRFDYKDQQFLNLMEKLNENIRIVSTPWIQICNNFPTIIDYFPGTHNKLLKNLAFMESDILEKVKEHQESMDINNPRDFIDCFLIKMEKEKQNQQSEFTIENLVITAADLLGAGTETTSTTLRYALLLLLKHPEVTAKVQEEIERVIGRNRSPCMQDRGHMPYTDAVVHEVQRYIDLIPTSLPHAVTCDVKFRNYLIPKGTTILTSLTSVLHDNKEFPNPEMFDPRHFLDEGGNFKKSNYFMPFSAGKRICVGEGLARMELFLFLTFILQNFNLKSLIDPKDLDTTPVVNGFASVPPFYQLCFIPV
PostGolgi yeast = growth inhibition of a yeast mutant, post-Golgi transport screen | post-Golgi transport phenotypic cell assay | inhibition, % at 10 µM | actives 0.9% (n = 98,000) | AID 739;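 also: yeast cells grown in 1536-well plates; yeast grown about 18 h at 30C before absorbance read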
CYP2C9 activ = CYP2C9 (human) activation. actives 1.4% (n = 96,000). recombinant CYP2C9, luciferin-H conversion, luminescence; hits give high values; factor 1 = untreated enzyme, 0 = blocked. AID 1024. activation factor at 5 µM;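 active = activation factor of 2 or more for CYP2C9 at a 5 µM dose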;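 also: 0 = sulfaphenazole-blocked wells and 1 = vehicle-only wells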
CYP2C19 inh = human CYP2C19 inhibition. inhibition, % at 5 µM. actives 21% (n = 96,000). CYP2C19 Supersomes, luciferin-H EGE luminescence, 30 min;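 active = CYP2C19 inhibition above a set limit at 5 µM in the primary screen, cut at about 50% in these data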;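 also: plate controls were negative control wells for no effect and 2.5 mM tranylcypromine positive control for full effect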
PostGolgi ctrl = yeast control strain growth, post-Golgi counter-screen; efflux-deficient yeast background strain, growth absorbance A615, 16 h; inhibition, % at 10 µM; actives 5% (n = 98,000)
Active calls of the source: *. Rule as the data show it, unless noted: active = inhibition above about 30%; inactive = the rest.

How did COc1ccc(NC(=O)C2CCN(S(=O)(=O)c3ccc(OC)c(OC)c3)CC2)cc1 do in these assays?
CYP2C9 inhib: 19.1; CYP2C19 activ: 0.7; PostGolgi yeast: -3.6; CYP2C9 activ: 0.8; CYP2C19 inh: 31.5; PostGolgi ctrl: -2.4

How did CC1CCN(C(=O)CSc2nncn2C)CC1 do in these assays?
CYP2C9 inhib: 13.2; CYP2C19 activ: 0.9; PostGolgi yeast: -0.7; CYP2C9 activ: 0.9; CYP2C19 inh: 5.1; PostGolgi ctrl: 18.4

How did Cc1ccc(-c2nc(CCN3C(=O)c4ccccc4C3=O)cs2)cc1 do in these assays?
CYP2C9 inhib: 30.5; CYP2C19 activ: 0.5; PostGolgi yeast: 8.4; CYP2C9 activ: 0.7; CYP2C19 inh: 52.3*; PostGolgi ctrl: 19.4

What do the screens show for `Brc1ccc(-c2noc(COc3ccc4ccccc4c3)n2)o1`?
CYP2C9 inhib: -11.5; CYP2C19 activ: 0.9; PostGolgi yeast: -7.4; CYP2C9 activ: 1.1; CYP2C19 inh: 13.6; PostGolgi ctrl: 12.1

Results for CCN(CC(=O)N1CCc2ccccc2C1)S(=O)(=O)c1ccc2ccccc2c1 ?
CYP2C9 inhib: -142.7; CYP2C19 activ: 0.6; PostGolgi yeast: 5.3; CYP2C9 activ: 2.4*; CYP2C19 inh: 39.3; PostGolgi ctrl: 25.3

How did COc1ccc(OCC(=O)N2CCN(C(=O)c3cccc(F)c3)CC2)cc1 do in these assays?
CYP2C9 inhib: 15.2; CYP2C19 activ: 0.7; PostGolgi yeast: 13.1; CYP2C9 activ: 0.8; CYP2C19 inh: 27.5; PostGolgi ctrl: -10.0

What do the screens show for `COC(=O)c1ccccc1NC1CC(=O)N(c2c(C)cccc2C)C1=O` (configuration not stated)?
CYP2C9 inhib: 77.7*; CYP2C19 activ: 0.7; PostGolgi yeast: -3.2; CYP2C9 activ: 0.2; CYP2C19 inh: 33.9; PostGolgi ctrl: 4.4

How did O=C(Nc1ccc(F)cc1)c1cc(S(=O)(=O)Nc2ccc(F)cc2)cs1 do in these assays?
CYP2C9 inhib: 90.3*; CYP2C19 activ: 0.2; PostGolgi yeast: 24.9; CYP2C9 activ: 0.1; CYP2C19 inh: 76.9*; PostGolgi ctrl: 7.0

How did CCOC(=O)c1cnc2nc(C(F)(F)F)[nH]n2c1=O do in these assays?
CYP2C9 inhib: 43.5; CYP2C19 activ: 1.1; PostGolgi yeast: 0.8; CYP2C9 activ: 0.6; CYP2C19 inh: -11.1; PostGolgi ctrl: 25.5

What do the screens show for `Cc1cc(C)c2c(=O)[nH]c(=O)n(Cc3ccccc3)c2n1`?
CYP2C9 inhib: 5.2; CYP2C19 activ: 1; PostGolgi yeast: 7.7; CYP2C9 activ: 0.9; CYP2C19 inh: -4.2; PostGolgi ctrl: 43.4*

Results for COc1ccc(C2=Nn3c(nnc3C3CCCCC3)SC2)cc1OC ?
CYP2C9 inhib: 72.3*; CYP2C19 activ: 0.4; PostGolgi yeast: -5.3; CYP2C9 activ: 0.3; CYP2C19 inh: 64.0*; PostGolgi ctrl: 1.7

What do the screens show for `O=[N+]([O-])/C=C/c1c(OCc2ccccc2)ccc2ccccc12`?
CYP2C9 inhib: 48.0; CYP2C19 activ: 0.9; PostGolgi yeast: 104.6*; CYP2C9 activ: 0.5; CYP2C19 inh: 5.4; PostGolgi ctrl: 99.2*

Results for c1ccc(-c2nc(NC3CC3)nc(-n3ccnc3)n2)cc1 ?
CYP2C9 inhib: 17.6; CYP2C19 activ: 0.9; PostGolgi yeast: -6.7; CYP2C9 activ: 0.8; CYP2C19 inh: 11.0; PostGolgi ctrl: 9.7

How did Cc1ccc(C(=O)CN2CCC(NC(=O)C3CCCCC3)CC2)cc1 do in these assays?
CYP2C9 inhib: 48.5; CYP2C19 activ: 0.7; PostGolgi yeast: -4.0; CYP2C9 activ: 0.5; CYP2C19 inh: 25.5; PostGolgi ctrl: 0.4

What do the screens show for `CC1(C)C(c2cccs2)=NC(c2ccccc2)N1O` (configuration not stated)?
CYP2C9 inhib: 13.2; CYP2C19 activ: 0.6; PostGolgi yeast: 9.0; CYP2C9 activ: 0.9; CYP2C19 inh: 42.1; PostGolgi ctrl: 24.4

What do the screens show for `Cc1occc1C(=O)Nc1sc2c(c1C(N)=O)CCC(C(C)(C)C)C2` (configuration not stated)?
CYP2C9 inhib: 58.5*; CYP2C19 activ: 0.9; PostGolgi yeast: -3.3; CYP2C9 activ: 0.4; CYP2C19 inh: 7.1; PostGolgi ctrl: 4.2

How did CCOc1cc(/C=C2\N=C(SCC)SC2=O)cc([N+](=O)[O-])c1OC(C)=O do in these assays?
CYP2C9 inhib: 71.7*; CYP2C19 activ: 1.1; PostGolgi yeast: 4.4; CYP2C9 activ: 0.3; CYP2C19 inh: -8.4; PostGolgi ctrl: 19.9

Results for CNS(=O)(=O)c1cccc(C(=O)OCC(=O)Nc2ccccc2OC(F)F)c1 ?
CYP2C9 inhib: -81.8; CYP2C19 activ: 0.9; PostGolgi yeast: 4.4; CYP2C9 activ: 1.8; CYP2C19 inh: 10.4; PostGolgi ctrl: -3.6

High-throughput results as filed in PubChem.
